Screening data deposited in PubChem BioAssay by several laboratories.
CCHFV vOTU inh: CCHFV vOTU protease inhibition | Pep-AMC fluorescence | inhibition, % at 11.5 µM | 370,000 compounds, 0.55% hits; further: 0% = vehicle wells with enzyme and 100% = no enzyme wells
Mtb FBA inh: inhibitors of M. tuberculosis fructose-bisphosphate aldolase; P9WQA3; AID 588726; inhibition, % at 1 µM; purified M. tuberculosis FBA, fluorescence read-out; 360,000 compounds, 2.3% hits; in the data active means inhibition above about 27%;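 further: 0% = vehicle and 100% = reference inhibitor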
Target sequence (P9WQA3 whole entry, looked up): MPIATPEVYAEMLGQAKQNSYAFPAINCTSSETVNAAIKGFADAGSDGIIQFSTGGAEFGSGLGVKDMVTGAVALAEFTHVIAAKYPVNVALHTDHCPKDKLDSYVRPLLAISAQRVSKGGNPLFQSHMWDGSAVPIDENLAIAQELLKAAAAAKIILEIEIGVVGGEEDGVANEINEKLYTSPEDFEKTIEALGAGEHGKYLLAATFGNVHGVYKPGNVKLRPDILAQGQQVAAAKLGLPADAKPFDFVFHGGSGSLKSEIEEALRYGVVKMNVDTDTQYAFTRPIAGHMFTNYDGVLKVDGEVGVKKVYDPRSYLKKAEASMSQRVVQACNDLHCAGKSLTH
GDH-TPI counter-1: counter-screen for M. tuberculosis FBA inhibitors: GDH-TPI coupled enzymes | GDH-TPI coupled enzyme counterscreen, NADH absorbance | inhibition, % at 4.8 µM | 360,000 compounds, 1.2% hits;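 further: 0% = DMSO wells and 100% = wells lacking the enzyme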
Mtb betalactam: beta-lactam sensitization of Mtb H37Rv. inhibition, % at 25 µM. 330,000 compounds, 0.27% hits. M. tuberculosis H37Rv growth with meropenem, percent inhibition; call rule not given here;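 further: growth measured after seven days incubation then overnight dye step; 0% = bacteria only wells and 100% = bacteria with antibiotic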
MazF activator: activators of E. coli MazEF toxin-antitoxin RNase | FAM/BHQ RNA-DNA oligo cleavage fluorescence, 5 h | AID 504720 | 350,000 compounds, 0.32% hits | activation, % at 20 µM; in the data active means activation above about 50%
Target sequence (P0AE70 whole entry, looked up): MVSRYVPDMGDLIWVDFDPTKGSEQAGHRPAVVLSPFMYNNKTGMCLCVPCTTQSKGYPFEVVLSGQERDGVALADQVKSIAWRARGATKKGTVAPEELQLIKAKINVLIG
Mtb FBA confirm: confirmation of M. tuberculosis fructose-bisphosphate aldolase inhibitors; inhibition, % at 1 µM; 5,600 compounds, 78% hits; shares compounds with Mtb FBA inh; purified M. tuberculosis FBA, fluorescence read-out; in the data active means inhibition above about 27%;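 further: 0% = vehicle wells and 100% = reference inhibitor wells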
GDH-TPI counter-2: counter-screen for M. tuberculosis FBA inhibitors: GDH-TPI coupled enzyme inhibition; 5,600 compounds, 81% hits; GDH-TPI coupled enzyme counterscreen, fluorescence; shares compounds with Mtb FBA inh; inhibition, % at 1 µM; in the data active means inhibition above about 10%
Starred values were filed as active, the others as inactive. Compounds with a hit are over-represented: about 4% of the library has one in this group of screens. Unless noted, no stated cut-off is given here; in the data, active means inhibition above about 30%; inactive means the rest.

Results for CCc1ccc(CN2C(=O)c3ccccc3C2C(=O)NC(C)CC)cc1 (stereo not given) ?
CCHFV vOTU inh: -10.8; Mtb FBA inh: 104.5*; GDH-TPI counter-1: 5.5; Mtb betalactam: 1.8; MazF activator: -3.4; Mtb FBA confirm: 47.7*; GDH-TPI counter-2: 44.4*

What do the screens show for `Cc1nc2c(=O)n(C)c(=O)n(C)c2nc1Cl`?
CCHFV vOTU inh: 5.0; Mtb FBA inh: 39.0*; GDH-TPI counter-1: 6.1; Mtb betalactam: 100.5; MazF activator: 11.9; Mtb FBA confirm: 63.2*; GDH-TPI counter-2: 44.0*

What do the screens show for `CCn1nc2cc(C(=O)NCCc3cccs3)ccc2c1OC`?
CCHFV vOTU inh: -22.9; Mtb FBA inh: 40.7*; GDH-TPI counter-1: 3.6; Mtb betalactam: 2.2; MazF activator: 0.0; Mtb FBA confirm: active; GDH-TPI counter-2: 196.3*

How did C/C(=N\N=C(N)N)c1ccc(Cl)cc1Cl do in these assays?
CCHFV vOTU inh: 1.2; Mtb FBA inh: 28.4*; GDH-TPI counter-1: 0.6; Mtb betalactam: -4.1; MazF activator: 8.2; Mtb FBA confirm: 28.7*; GDH-TPI counter-2: 17.1*

Results for COC(=O)c1ccc2nc(-c3ccc(S(C)(=O)=O)cc3)cn2c1 ?
CCHFV vOTU inh: -30.1; Mtb FBA inh: 35.7*; GDH-TPI counter-1: -6.1; Mtb betalactam: 7.3; MazF activator: 8.0; Mtb FBA confirm: 140.6*; GDH-TPI counter-2: 142.2*

What do the screens show for `O=c1[nH]c(/C=C/c2cccc3ccccc23)nc2ccccc12`?
CCHFV vOTU inh: 12.1; Mtb FBA inh: 1.9; GDH-TPI counter-1: 9.2; Mtb betalactam: 6.7; MazF activator: -10.1

What do the screens show for `O=C(COc1ccc2c3c(c(=O)oc2c1)CCCC3)N1CCN(c2ccccc2)CC1`?
CCHFV vOTU inh: 8.2; Mtb FBA inh: -0.7; GDH-TPI counter-1: 12.1; Mtb betalactam: 0.4; MazF activator: -15.0

How did CC(=O)n1c2ccccc2c2ccccc21 do in these assays?
CCHFV vOTU inh: 10.6; Mtb FBA inh: 1.2; GDH-TPI counter-1: 10.0; Mtb betalactam: 2.9; MazF activator: 4.8

Results for CC(C)C1OC2(C)OC(=N)C1(C#N)C(C#N)(C#N)C2c1ccccc1 (stereo not given) ?
CCHFV vOTU inh: -122.3; Mtb FBA inh: 50.0*; GDH-TPI counter-1: 5.8; Mtb betalactam: 1.6; MazF activator: 1.6; Mtb FBA confirm: 94.3*; GDH-TPI counter-2: 82.2*

How did Cc1ccc(-n2nc(C)c3c2NC2=C(C(=O)CC(C)(C)C2)C3c2ccccc2OCC(=O)O)cc1 (stereo not given) do in these assays?
CCHFV vOTU inh: -20.2; Mtb FBA inh: 36.9*; GDH-TPI counter-1: 3.8; Mtb betalactam: 0.7; MazF activator: -0.1; Mtb FBA confirm: 194.2*; GDH-TPI counter-2: 129.4*

How did Cc1ccc(C(C(=O)NCC2CCCO2)N(C(=O)c2snc(C(N)=O)c2N)c2ccccc2F)o1 (stereo not given) do in these assays?
CCHFV vOTU inh: -67.9; Mtb FBA inh: 33.2*; GDH-TPI counter-1: 9.0; Mtb betalactam: -5.2; MazF activator: -4.1; Mtb FBA confirm: 58.8*; GDH-TPI counter-2: 39.2*

How did CCCc1nc2ccc(C)cn2c1Cc1cccc(F)c1 do in these assays?
CCHFV vOTU inh: 5.9; Mtb FBA inh: 28.2*; Mtb FBA confirm: 42.9*; GDH-TPI counter-2: 30.8*

Results for Cc1ccn2cc(-c3cccc(NS(C)(=O)=O)c3)nc2c1 ?
CCHFV vOTU inh: -13.9; Mtb FBA inh: 37.2*; GDH-TPI counter-1: 3.5; Mtb betalactam: -1.8; MazF activator: 7.9; Mtb FBA confirm: 60.5*; GDH-TPI counter-2: 31.1*

What do the screens show for `CC(=O)C1(C(=O)N2CCOCC2)CC(c2ccccc2C(F)(F)F)=NO1` (stereo not given)?
CCHFV vOTU inh: -3.2

Results for O=S(=O)(c1cc2ccccc2s1)n1c(CN2CCOCC2)nc2ccccc21 ?
CCHFV vOTU inh: -0.1

Results for COc1cc2c(cc1O)CC1c3c(cc(O)c(OC)c3-2)CCN1C (stereo not given) ?
CCHFV vOTU inh: 5.4; Mtb FBA inh: 27.0*; GDH-TPI counter-1: -10.8; Mtb betalactam: -0.1; MazF activator: 7.8; Mtb FBA confirm: 101.0*; GDH-TPI counter-2: 95.1*

Results for COc1cc2c(c(OC)c1OC)C1(CCCCC1)CC2NCC=C(C)C (stereo not given) ?
CCHFV vOTU inh: 1.5

Results for Cc1ccc(C(=O)N2CCCN(c3nc4cc5c(cc4cc3C#N)OCO5)CC2)cc1 ?
CCHFV vOTU inh: -28.9; Mtb FBA inh: 45.5*; GDH-TPI counter-1: 10.4; Mtb betalactam: -5.1; MazF activator: 3.1; Mtb FBA confirm: 144.6*; GDH-TPI counter-2: 87.8*

What do the screens show for `Cc1cccc2c1-c1sc(C(=O)N3CCc4ccccc4C3)cc1CO2`?
CCHFV vOTU inh: -45.8; Mtb FBA inh: 41.1*; GDH-TPI counter-1: -1.4; Mtb betalactam: 4.5; MazF activator: 3.1; Mtb FBA confirm: 59.1*; GDH-TPI counter-2: 40.9*

Results for N#Cc1cc2cc3c(cc2nc1Cl)OCCO3 ?
CCHFV vOTU inh: 7.9; Mtb FBA inh: 1.1; GDH-TPI counter-1: -9.0; MazF activator: -4.7

How did CCOC(=O)c1cnc(SCC(=O)N2CCN(c3ccccc3)CC2)nc1N do in these assays?
CCHFV vOTU inh: 2.0; Mtb FBA inh: 2.2; GDH-TPI counter-1: -1.3; Mtb betalactam: -6.1; MazF activator: 7.4

What do the screens show for `CCC(CC)c1nnc(NC(=O)COc2ccc3c(C)cc(=O)oc3c2)s1`?
CCHFV vOTU inh: -17.4; Mtb FBA inh: 2.1; GDH-TPI counter-1: 14.1; Mtb betalactam: -15.7; MazF activator: 40.1

How did CCCC[C@H]1C2CC(OC(=O)Nc3ccccc3C(F)(F)F)C(C2)[C@H]2CCCCN21 (stereo not given in full) do in these assays?
CCHFV vOTU inh: -2.7

Results for CCCc1nc2oc3c(NCCOCCO)ncnc3c2c2c1COC(C)(C)C2 ?
CCHFV vOTU inh: -15.2; Mtb FBA inh: 81.8*; GDH-TPI counter-1: 12.1; Mtb betalactam: -8.7; MazF activator: 9.7; Mtb FBA confirm: 95.8*; GDH-TPI counter-2: 59.9*

What do the screens show for `C[C@H]1CCC/C=C/C(=O)c2c(cc(O)c(Cl)c2O)CC(=O)O1`?
CCHFV vOTU inh: 1.1

Results for CCC(=O)Nc1ccc2c(c1)C(=O)N(C)C2=O ?
CCHFV vOTU inh: -37.6; Mtb FBA inh: 27.0*; GDH-TPI counter-1: 16.1; Mtb betalactam: -3.8; MazF activator: 9.7; Mtb FBA confirm: 15.3; GDH-TPI counter-2: 5.6

Results for COc1cccc(-c2ccc(CC[C@H]3O[C@H]4CC[C@H](CO)O[C@H]4C[C@H]3NS(C)(=O)=O)cc2)c1 ?
CCHFV vOTU inh: -3.9

How did O=c1[nH]c2cc3c(cc2cc1CN(Cc1cccnc1)Cc1nnnn1Cc1ccco1)OCCO3 do in these assays?
CCHFV vOTU inh: -17.2; Mtb FBA inh: 34.1*; GDH-TPI counter-1: 17.9; Mtb betalactam: 17.6; MazF activator: 54.4*; Mtb FBA confirm: -1.9; GDH-TPI counter-2: 0.0
